The chains are these.
B1: chr14:88572724:88572825:+|CDS|ENSG00000100722|unk|FALSE|unique (ssRNA)
RNA: GGGAGUUCUACAGUCCGACGAUCGUGACACUUACAUAUGGUUCUUCUCGCCCUUCUAUUGAAAUUUAUCGACCACCUGCAAGUAGAAAUGCAGAUAGUGGUGUUCAUUUAAACAGGUUGCAAUUUCAACAGCAGCAGAAUAGUCAACAGAGGAUUGAGCAUCA
B2: chr17:42200006:42200107:-|3pUTR|ENSG00000173757|unk|FALSE|unique (ssRNA)
RNA: GGGAGUUCUACAGUCCGACGAUCAAGCUGCCGUUUGCCUUGGCUUGGUUUCAUACACUGAUUUAUUUUUCUAUGCCAGGCAGUAGAGUCUCUCUGCCUCUGAGGAGCAGGCUACCCGCAUCCCACUCAGCCCCUCCCUACCCCCAACAGAGGAUUGAGCAUCA
B3: ENSG00000087269:stop:overlap|stop_codon|ENSG00000087269|stop_codon|NA|stop_codon (ssRNA)
RNA: GGGAGUUCUACAGUCCGACGAUCGGCUGGCUGGUCUCGAAUUCCCGACCUCAGGUAAUCCACCUGCCUUGGCCCCCCAAUUAUAGGUGUGAGCCACAGCACCCAGCCAAAAAAGUAAUUUUUUUUAGAGUAAUAAUGCUAUAACAACAGAGGAUUGAGCAUCA
B4: chr5:41382290:41382405:-|CDS|ENSG00000182836|unk|total|mutant (ssRNA)
RNA: GGGAGUUCUACAGUCCGACGAUCGGCCAAAAAGCUCAUGCGGAAAUGGUCCGCCACUCAGACAAUGAAUUUUACUGGCCAGCCCGGAGCUGGAAUUCGUUAUUUUGAUCUUCGAAUUUCCACCAAGCCCAGAGACCCCGACAACAACAGAGGAUUGAGCAUCA
B5: chr1:71064632:71064733:-|3pUTR|ENSG00000132485|msi1|total|mutant (ssRNA)
RNA: GGGAGUUCUACAGUCCGACGAUCGCUAAGACAGGAUUACCCCGGCUUGCCUGAACUUUGGGCAUGGAAGAAAGACUGGAAACCCGUUGGAAACAACAUACUUAUGGAAAAGAAAGUCAGCCUUUUUAUGCUGUUAACAGAUGUCAACAGAGGAUUGAGCAUCA
B6: chr1:183142599:183142700:+|CDS|ENSG00000135862|msi1|FALSE|unique (ssRNA)
RNA: GGGAGUUCUACAGUCCGACGAUCAACGAGAUUGAAGGCACCCUAAACAAAGCCAAAGAUGAAAUGAAGGUCAGCGAUCUUGAUAGGAAAGUGUCUGACCUGGAGAAUGAAGCCAAGAAGCAGGAGGCUGCCAUCAUGGACUAUCAACAGAGGAUUGAGCAUCA
B7: chr1:23091194:23091296:-|CDS|ENSG00000169641|unk|FALSE|unique (ssRNA)
RNA: GGGAGUUCUACAGUCCGACGAUCCUCCAGAAGGACCCAAAGUAGCCUCACUGUGUCAGAGGUGCUUACCCGUCGGAAUCGGGUAGGAGACACCAUCACUGUCGCAGCCUGGAACCACUCAGCAAGCAUGGUGAGUUCCAGCCUCAACAGAGGAUUGAGCAUCA
B8: ENSG00000160209:stop:overlap|stop_codon|ENSG00000160209|stop_codon|NA|stop_codon (ssRNA)
RNA: GGGAGUUCUACAGUCCGACGAUCCCUUGACCUCCUGGGCUGAAGCAAUCUUUCUGCCUCCACCUCCCGAGUGGCUGGGACUAUAGUUGUGCACCAGCACGCCCACCUCCUGCCCAGGGUUGUUACUGGGGUGGUCACGUGGGCCAACAGAGGAUUGAGCAUCA
B9: chr1:212100457:212100572:+|CDS|ENSG00000143476|unk|FALSE|unique (ssRNA)
RNA: GGGAGUUCUACAGUCCGACGAUCAGAAGAGGCUCUGUCUCCUCCGUCUCUCCCAAGCCACCUUCAUCUUUCAAGAUGUCGAUUAGAAACUGGGUGACCCGAACACCUUCCUCAUCACCACCCAUCACUCCACCUGCUUCGGAGCAACAGAGGAUUGAGCAUCA
B10: chr20:63196482:63196583:-|3pUTR|ENSG00000149658|msi1|total|mutant (ssRNA)
RNA: GGGAGUUCUACAGUCCGACGAUCUGAUUUUUGCCCAGAUGGAUCUGCAUUUAUUUGUACUUUUUCUAUGUAUUAUAAUCCUGCCGAAGUCACUAAUAAAGGAGUAUUUUUUUUGUCAGCUUAUCAAUCAGACUGAUCUAAUGUCAACAGAGGAUUGAGCAUCA
B11: chr16:55506527:55506628:+|3pUTR|ENSG00000087245|msi1|FALSE|unique (ssRNA)
RNA: GGGAGUUCUACAGUCCGACGAUCUAUCAGUUUUAAUGCUACUACUAACAAUGAACAGUAACAAUAAUAUCCCCCUCAAUUAAUAGAGUGCUUUCUAUGUGCAAGGCACUUUUCACGUGUCACCUAUUUUAACCUUUCCAACCACAACAGAGGAUUGAGCAUCA
B12: ENSG00000107863:be:win_4351|CDS|ENSG00000107863|bound_else_gene|NA|bound_elsewhere_windowed (ssRNA)
RNA: GGGAGUUCUACAGUCCGACGAUCCACAAUGAUACUAAAGAGGAGUCCAAAAAAGAAAGUGAGACACUGGGCAGAAAACAGAAGAUCAUCAUUGCCAAAGAAAACAGCACUAGGAAAGACCCCAGCACGACAAAAGAUGAAAAGCAACAGAGGAUUGAGCAUCA
B13: chr13:42886387:42888493:-|three_prime_utr|ENSG00000133106|control|control|control (ssRNA)
RNA: GGGAGUUCUACAGUCCGACGAUCCAUAUUUAAUCUCUACUGCCAGGGAAAUGCUACAUUAUUUUUCUAAUUGGAAGUAUAAUUAGAGUGAUGUUGGUAGGGUAGAAAAAGAGGGAGUCACUUGAUGCUUUCAGGUUAAUCAGACAACAGAGGAUUGAGCAUCA
B14: chr4:143221337:143221438:+|3pUTR|ENSG00000170185|unk|FALSE|unique (ssRNA)
RNA: GGGAGUUCUACAGUCCGACGAUCUUGAAAGGUAAUAGAUUUUCCAGAAGUAAAAUCUGAUGGUUCUAAAUCAAUCAAUGUGAUAGUUCAUUUUUAACUCUUAGAAGAAUUCAGAGGAAAUUAACCCAGCUAAGUAAAAAAUCUCAACAGAGGAUUGAGCAUCA
B15: chr1:46316673:46316776:+|3pUTR|ENSG00000173660|unk|FALSE|unique (ssRNA)
RNA: GGGAGUUCUACAGUCCGACGAUCUGUUUCUUAUUUGUGUAACUGUAAGUUCACAUGAACCUCAUGGGUUUGGCUUAGGCUGGUAGCUUCUAUGUAAUUCGCAAUGAUUCCAUCUAAAUAAAAGUUCUAUGAUCUGCAAACCUGCAACAGAGGAUUGAGCAUCA
B16: chrX:53645320:53645442:-|CDS|ENSG00000086758|unk|FALSE|unique (ssRNA)
RNA: GGGAGUUCUACAGUCCGACGAUCUUAUUGGCUUCCUCUGAUAUGCAAGUGGUGCUGGCAGUCCUCAAUCUCCUAUAUGUAUUUAGCAAAAGAUCAAACUACAUCACUCGUCUGGGAUCUGACAAGAGGACCCCGCUGCUAACUCAACAGAGGAUUGAGCAUCA
B17: chrX:101412715:101412817:+|CDS|ENSG00000126945|unk|total|mutant (ssRNA)
RNA: GGGAGUUCUACAGUCCGACGAUCGGGUAUGGAGGCUAUGAUGACUAUGGUGGCUAUAAUGAUGGAUAUGGCUUUGGGUCUGACCGAUUUGGAAGAGACCUCAAUUACUGUUUUUCAGGAAUGUCUGAUCACCGAUACGGAGAUCAACAGAGGAUUGAGCAUCA
B18: chr7:100033925:100034026:+|CDS|ENSG00000106261|msi1|total|mutant (ssRNA)
RNA: GGGAGUUCUACAGUCCGACGAUCCAGAGCUCGGACCUCACCAAGCAUCAGAGAAUUCACACGGGGGAGAAACCCUAUGAAUGCCGUGAAUGUGGAAAAGCUUUCAACCGAAACUCAUACCUGAUUUUGCAUCGGAGAAUUCACCAACAGAGGAUUGAGCAUCA
B19: chr12:123761472:123761573:+|3pUTR|ENSG00000185344|unk|total|mutant (ssRNA)
RNA: GGGAGUUCUACAGUCCGACGAUCAAUAAGGCAGUUUGAACGAACAGUCUUCCCACAGUCAGGCCAUUUUUGCUGAUUUGGUUCCGAAUUUUCAGAAAUACUCCGUACACUCCACCUGUUCUUUGAUGGGAAUAUCUAAGAAGGCAACAGAGGAUUGAGCAUCA
B20: chr20:2117184:2117286:+|CDS|ENSG00000125834|unk|FALSE|unique (ssRNA)
RNA: GGGAGUUCUACAGUCCGACGAUCGCUCCUGGGGACCUACAUUAAACAGGGGACUGAGAUCGUCCCUGUUGGUGAGGCGCUGCUAGAAAACCCAAAGAUGGAGUUGCACAUCCCCCAAAAACGCAGGACUUCCAUGUCUGAGGGCAACAGAGGAUUGAGCAUCA
B21: chr6:106663037:106663138:+|CDS|ENSG00000130348|msi1|FALSE|unique (ssRNA)
RNA: GGGAGUUCUACAGUCCGACGAUCAGCACAGAAAGUGAGACGCCUCAUUGCUAAUGACUUUGUAAAUGCUUUUAACUCUGGAGUAGAUGUCUUGCUAACUCCCACCACCUUGAGUGAGGCAGUACCAUACUUGGAGUUCAUCAACAACAGAGGAUUGAGCAUCA
B22: ENSG00000070961:be:win_1|CDS|ENSG00000070961|bound_else_gene|NA|bound_elsewhere_windowed (ssRNA)
RNA: GGGAGUUCUACAGUCCGACGAUCAUGGGCGACAUGGCAAACAACUCAGUUGCUUACAGUGGUGUGAAAAACUCUUUGAAGGAAGCUAAUCAUGAUGGAGACUUUGGAAUUACGCUCGCAGAGCUGCGGGCUCUCAUGGAGCUCCAACAGAGGAUUGAGCAUCA

The values that follow come from publication PMC12136788.

Over roughly 5,800 sequences, “enrichment r” has its median near 0.68; the highest 2% begin near 11. Not all results are given here.

For the assay, the target named is T1, UNK ZnF1-6 (called full-length) (human, UniProt Q9C0B0 30-357).
T1 sequence: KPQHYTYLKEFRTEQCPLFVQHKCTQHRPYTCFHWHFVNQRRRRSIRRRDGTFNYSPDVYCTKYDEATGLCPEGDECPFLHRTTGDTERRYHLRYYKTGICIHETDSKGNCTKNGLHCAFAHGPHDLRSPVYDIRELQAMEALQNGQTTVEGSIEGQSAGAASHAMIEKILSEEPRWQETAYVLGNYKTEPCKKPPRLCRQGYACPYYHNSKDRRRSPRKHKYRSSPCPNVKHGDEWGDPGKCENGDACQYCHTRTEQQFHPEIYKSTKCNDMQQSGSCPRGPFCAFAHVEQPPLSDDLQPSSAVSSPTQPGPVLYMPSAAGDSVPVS
The assay can be described thus: nsRBNS (natural sequence RNA bind-n-seq); RBNS binding buffer (assumed for nsRBNS): 25 mM Tris pH 7.5, 150 mM KCl, 3 mM MgCl2, 0.01% Triton X-100, 500 ug/ml BSA, 20 U/ml SUPERase-In, 4 C; UNK is unkempt and MSI1 is Musashi-1; names of the RNAs are library labels; protein concentration not given here; high values mean tight binding.
For B1, the binding signal was found to be 0.593 enrichment R.
The figure for B2 is 0.936 enrichment R.
The figure for B3 is 0.968 enrichment R; for B4 it is 0.445 enrichment R.
The figure for B5 is 0.548 enrichment R; for B6 it is 0.678 enrichment R.
For the molecule B7, the binding signal is 0.389 enrichment R.
The result for B8 reads 0.427 enrichment R; that for B9, 0.772 enrichment R.
The result for B10 reads 0.665 enrichment R; that for B11, 0.763 enrichment R.
Turning to B12, the binding signal was 0.687 enrichment R.
The result for B13 reads 0.481 enrichment R; that for B14, 0.783 enrichment R.
The result for B15 reads 0.574 enrichment R; that for B16, 0.899 enrichment R.
The molecule B17 yielded a binding signal of 0.671 enrichment R.
The result for B18 reads 0.595 enrichment R; that for B19, 0.271 enrichment R; that for B20, 1.08 enrichment R.
In turn, B21 had a binding signal of 0.484 enrichment R.
B22 showed a binding signal of 0.508 enrichment R.
